In PubChem BioAssay (NCATS):
Results filed as inconclusive are left out. Activity calls are given as the source filed them. Unless noted, the call rests on the fitted dose curve.

Columns and labels:
[1] = qHTS for identification of novel therapeutic agents for treatment of microphthalmiaassociated transcription factor (MiT) renal cell carcinoma (RCC) (AID 1963991); settings: CellTiter-Glo, 48 h; for z-score: stronger effect = lower value; for Potency: active = Z-AUC below -0.8 in all three lines
In short: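 Curves over 11 concentrations were fitted to CellTiter-Glo luminescence, scaled between empty wells (0%) and DMSO (100%) viability. Cells were UOK109, UOK124 and UOK145 TFE3-fusion RCC lines at 500/well, exposed 48 hours at 37 C.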

3D7 = experiment: qHTS profiling for inhibitors of Plasmodium falciparum proliferation (AID 504749; active means well fitted inhibition curve with a large enough effect; further: nearly all actives have a fitted effect of over 60% in size); settings: P. falciparum in erythrocytes, SYBR Green DNA, 72 h; series mostly up to 28.7 µM
In short: (§1)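 In a 72 h erythrocytic culture (37 C, humidified, 5% CO2) at 2.5% hematocrit and 0.3% starting parasitemia, compounds were tested; SYBR Green I in detergent lysis buffer stained parasite DNA overnight.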

7G8 = experiment: as above; settings: P. falciparum in erythrocytes, SYBR Green DNA, 72 h; series mostly up to 28.7 µM
In short: as §1

[2] = TFE3-RCC UOK109 viability, measured here: UOK109 Z-AUC
[3] = TFE3-RCC viability, measured here: UOK124 Z-AUC
[4] = TFE3-RCC viability, measured here: UOK145 Z-AUC
Potency means the concentration at half of the fitted maximal effect.

`O=C(O)C(=O)Nc1cccc(C2=NN=N[N]2)c1` gave a z-score [1, 2] of 0.225, a z-score [1, 3] of 0.525 and a z-score [1, 4] of 0.0651.

`CC[C@H](CC[C@@H](C)[C@H]1CC[C@H]2[C@@H]3CC=C4C[C@@H](O)CC[C@]4(C)[C@@H]3CC[C@]12C)C(C)C` gave a z-score [1, 2] of 0.368, a z-score [1, 3] of 0.916 and a z-score [1, 4] of 0.197.

For `COc1cccc2c1C(=O)c1c(O)c3c(c(O)c1C2=O)C[C@@](O)(C(C)=O)C[C@H]3O[C@H]1C[C@H](N)[C@H](O)[C@H](C)O1`, the Potency ([1]; TFE3-RCC UOK109 viability) was 296 nM (active), the z-score [1, 2] was -1.65 and the z-score [1, 3] was -2.33. The z-score [1, 4] was -1.35.

`CC(C)OC(=O)[C@H](C)N[P@](=O)(OC[C@H]1O[C@@H](n2ccc(=O)[nH]c2=O)[C@](C)(F)[C@H]1O)Oc1ccccc1` showed a z-score [1, 2] of 0.488, a z-score [1, 3] of 1.3 and a z-score [1, 4] of 0.519.

With `CC(=O)OCC(=O)[C@@]12N=C(C)O[C@H]1C[C@H]1[C@@H]3CCC4=CC(=O)C=C[C@]4(C)[C@@H]3[C@@H](O)C[C@@]12C` the z-score [1, 2] was 0.415, the z-score [1, 3] was 0.48 and the z-score [1, 4] was 2.44.

For `CC(C)N1[N]C(=C2C=c3cc(O)ccc3=N2)c2c(N)ncnc21`, the Potency ([1]; TFE3-RCC UOK109 viability) was 1870 nM (active), the z-score [1, 2] was -1.06 and the z-score [1, 3] was -1.57. It also gave a z-score [1, 4] of -0.805.

`OCCN1C[C@H](O)[C@@H](O)[C@H](O)[C@@H]1CO` gave a z-score [1, 2] of 0.705, a z-score [1, 3] of 0.522 and a z-score [1, 4] of 1.03.

With `CCOc1cc2ncc(C#N)c(Nc3ccc(OCc4ccccn4)c(Cl)c3)c2cc1NC(=O)C=CCN(C)C` the Potency ([1]; TFE3-RCC UOK109 viability) was 16.6 nM (active), the z-score [1, 2] was -2.6 and the z-score [1, 3] was -0.947. It also gave a z-score [1, 4] of -1.43.

In the case of `CC(=O)N1CCN(c2ccc(OCc3nn(C)c(C)c3-c3cccc4c(CCCOc5cccc6ccccc56)c(C(=O)O)n(Cc5cccnc5)c34)cc2)CC1`, the Potency ([1]; TFE3-RCC UOK109 viability) was 935 nM (active), the z-score [1, 2] was -1.06 and the z-score [1, 3] was -1.35. It also gave a z-score [1, 4] of -1.45.

`C[C@]12CCC(=O)C=C1[C@@H]1CC1[C@H]1[C@H]3[C@@H]4C[C@H]4[C@@]4(CCC(=O)O4)[C@@]3(C)CC[C@H]12` (some centres not stated) gave a z-score [1, 2] of 0.661, a z-score [1, 3] of 0.572 and a z-score [1, 4] of -2.84.

For `CS[C@H]1SC[C@@H]2C(=O)N(C)[C@H](C(C)C)C(=O)OC[C@H](NC(=O)c3cnc4ccccc4n3)C(=O)N[C@H](C)C(=O)N(C)[C@@H]1C(=O)N(C)[C@H](C(C)C)C(=O)OC[C@H](NC(=O)c1cnc3ccccc3n1)C(=O)N[C@H](C)C(=O)N2C`, the Potency ([1]; TFE3-RCC UOK109 viability) was 8.33 nM (active), the z-score [1, 2] was -2.31 and the z-score [1, 3] was -3.01. The z-score [1, 4] was -2.26.

In the case of `O=C(C=Cc1ccc(CN(CCO)CCc2c[nH]c3ccccc23)cc1)NO`, the Potency ([1]; TFE3-RCC UOK109 viability) was 590 nM (active), the z-score [1, 2] was -1.47 and the z-score [1, 3] was -3.24. It also gave a z-score [1, 4] of -1.37.

Molecule `OC[C@@H](O)[C@@H](O)[C@H](O)[C@@H](O)CO` has a z-score [1, 2] of 0.602, a z-score [1, 3] of 0.356 and a z-score [1, 4] of 0.716.

With `Cc1onc(-c2ccccc2)c1C(=O)N[C@@H]1C(=O)N2[C@@H](C(=O)O)C(C)(C)S[C@@H]12` the z-score [1, 2] was 2.05, the z-score [1, 3] was 0.727 and the z-score [1, 4] was 1.83.

Molecule `C[C@H](O)[C@@H]1C(=O)N2C(C(=O)O)=C(S[C@@H]3CN[C@H](CNS(N)(=O)=O)C3)[C@@H](C)[C@@H]12` has a z-score [1, 2] of -0.714, a z-score [1, 3] of 0.967 and a z-score [1, 4] of -1.41.

`Cc1cn([C@@H]2O[C@H](CO)[C@@H](O)[C@H]2F)c(=O)[nH]c1=O` gave a z-score [1, 2] of 0.17, a z-score [1, 3] of 0.993 and a z-score [1, 4] of 0.494.

With `CC(=O)[C@]1(O)Cc2c(O)c3c(c(O)c2[C@@H](O[C@H]2C[C@H](N)[C@@H](O)[C@H](C)O2)C1)C(=O)c1ccccc1C3=O` the Potency ([1]; TFE3-RCC UOK109 viability) was 332 nM (active), the z-score [1, 2] was -1.95 and the z-score [1, 3] was -1.91. It also gave a z-score [1, 4] of -1.45.

In the case of `C[N+]1(C)[C@@H]2C[C@@H](OC(=O)C(O)(c3cccs3)c3cccs3)C[C@H]1[C@@H]1O[C@@H]12`, the z-score [1, 2] was 0.526, the z-score [1, 3] was 0.59 and the z-score [1, 4] was 0.677.

Work on `OCC(O)C(O)C(O)CO` (configuration not stated) yielded a z-score [1, 2] of 0.353, a z-score [1, 3] of 0.172 and a z-score [1, 4] of 0.47. For the same molecule, the Potency (3D7) was “inactive” and the Potency (7G8) was “inactive”.

For `O=C1NC(=O)[C@@H](c2cn3c4c(cccc24)CCC3)[C@H]1c1c[nH]c2ccccc12`, the Potency ([1]; TFE3-RCC UOK109 viability) was 935 nM (active), the z-score [1, 2] was -1.28 and the z-score [1, 3] was -0.931. For the same molecule, the z-score [1, 4] was -1.11.

In the case of `C=CC(=O)Nc1cccc(Nc2nc(NC3CCC(N(C)C)CC3)nc3c2ncn3C(C)C)c1` (configuration not stated), the Potency ([1]; TFE3-RCC UOK109 viability) was 46.9 nM (active), the z-score [1, 2] was -3.03 and the z-score [1, 3] was -0.935. For the same molecule, the z-score [1, 4] was -1.36.

Molecule `COC(=O)[C@@H]1CC2=CC(=O)CC[C@]2(C)[C@@]23O[C@@H]2C[C@@]2(C)[C@H](CC[C@@]24CCC(=O)O4)[C@@H]13` has a z-score [1, 2] of 0.222, a z-score [1, 3] of 0.454 and a z-score [1, 4] of 0.45.

With `COc1ccc2c(c1OC)C(=O)OC2[C@H]1c2c(cc3c(c2OC)OCO3)CCN1C` (some centres not stated) the Potency (3D7) was “inactive” and the Potency (7G8) was “inactive”.

With `CCc1cnn2c(NCc3ccc[n+]([O-])c3)cc(N3CCCC[C@@H]3CCO)nc12` the Potency ([1]; TFE3-RCC UOK109 viability) was 59 nM (active), the z-score [1, 2] was -2.34 and the z-score [1, 3] was -1.76. It also gave a z-score [1, 4] of -1.93.

For `O=C(O)C=Cc1ccc(Cn2ccnc2)cc1`, the z-score [1, 2] was 0.607, the z-score [1, 3] was 0.722 and the z-score [1, 4] was 0.686.

`CC(=O)OCC(=O)[C@@]1(O)CC[C@H]2[C@@H]3CCC4=CC(=O)CC[C@]4(C)[C@@H]3C(=O)C[C@@]21C` showed a z-score [1, 2] of -0.147, a z-score [1, 3] of 0.413 and a z-score [1, 4] of 0.581.

For `CCCCCCCCCCCC(CC1OC(=O)C1CCCCCC)OC(=O)C(CC(C)C)NC=O` (configuration not stated), the z-score [1, 2] was 0.558, the z-score [1, 3] was -0.129 and the z-score [1, 4] was 0.669. The Potency (3D7) was 1.12 µM (active) and the Potency (7G8) was 2.51 µM (active).

With `CN(N=O)C(=O)N[C@H]1C(O)OC(CO)[C@@H](O)[C@H]1O` (some centres not stated) the z-score [1, 2] was 0.19, the z-score [1, 3] was 0.37 and the z-score [1, 4] was -0.505.
